Results: PubChem BioAssay (EPA / NIEHS)
Values joined by “and” are separate entries in the source; they are usually repeats but may differ in a detail not shown here. Equal values may be shown once. Records with an inconclusive call do not appear. Active and inactive are the calls of the source. How the source made its calls, unless noted: active means hit-call score of the fitted dose curve at least 0.9, where 1 is the maximum; inconclusive means response in the unintended direction; inactive means score below 0.9.

Columns and labels:
[1] = read-out: Thyroid Hormone Responsive (THRSP), THRSP (gene 7069); experiment: LTEA_HepaRG_THRSP: Life Technologies and Expression Analysis (LTEA) Assay for Thyroid Hormone Responsive (THRSP) using HepaRG (AID 2283536; active means hit-call score of the fitted dose curve at least 0.9, where 1 is the maximum; inactive means score below 0.9); conditions: mRNA level, 48 h; actives raise or lower the signal
In short: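 qRT-PCR read-out (Fluidigm TaqMan), housekeeping-normalized (ACTB/GAPDH/POLR2A). HepaRG, 48 h chemical exposure, 8-pt half-log series from 100 uM in 0.5% DMSO, duplicates. Bidirectional curve fit vs 0.5% DMSO baseline.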

[2] = read-out: Cellular tumor antigen p53 (Homo sapiens) (UniProt P04637); experiment: LTEA_HepaRG_TP53: Life Technologies and Expression Analysis (LTEA) Assay for Tumor Protein P53 (TP53) using HepaRG (AID 2283537; active means hit-call score of the fitted dose curve at least 0.9, where 1 is the maximum; inactive means score below 0.9); conditions: mRNA level, 48 h; actives raise or lower the signal
In short: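 Gain or loss of TP53 mRNA signal is scored relative to 0.5% DMSO after 48 h chemical treatment of HepaRG liver cells, tested in duplicate at eight half-log concentrations up to 100 uM.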

[3] = read-out: UDP glucuronosyltransferase (UGT1A1), UGT1A1 (gene 54658); experiment: LTEA_HepaRG_UGT1A1: Life Technologies and Expression Analysis (LTEA) Assay for UDP glucuronosyltransferase (UGT1A1) using HepaRG (AID 2283538; active means hit-call score of the fitted dose curve at least 0.9, where 1 is the maximum; inactive means score below 0.9); conditions: mRNA level, 48 h; actives raise or lower the signal
In short: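 UGT1A1 transcript level, measured by qRT-PCR with three housekeeping genes for normalization, after 48 h treatment of human HepaRG cells (0.5% DMSO, duplicates, up to 100 uM, half-log steps, 8 points). Curves fit both directions against DMSO baseline.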

[4] = read-out: UDP glucuronosyltransferase (UGT1A6), UGT1A6 (gene 54578); experiment: LTEA_HepaRG_UGT1A6: Life Technologies and Expression Analysis (LTEA) Assay for UDP glucuronosyltransferase (UGT1A6) using HepaRG (AID 2283539; active means hit-call score of the fitted dose curve at least 0.9, where 1 is the maximum; inactive means score below 0.9); conditions: mRNA level, 48 h; actives raise or lower the signal
In short: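 Expression was quantified by TaqMan qRT-PCR on Fluidigm arrays with ACTB/GAPDH/POLR2A normalization and bidirectional fitting against 0.5% DMSO. HepaRG cells (~100,000/well) were treated in duplicate for 48 h at eight half-log concentrations up to 100 uM in serum-free induction medium.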

[5] = read-out: X-box binding protein 1 (XBP1), XBP1 (gene 7494); experiment: LTEA_HepaRG_XBP1: Life Technologies and Expression Analysis (LTEA) Assay for X-box binding protein 1 (XBP1) using HepaRG (AID 2283540; active means hit-call score of the fitted dose curve at least 0.9, where 1 is the maximum; inactive means score below 0.9); conditions: mRNA level, 48 h; actives raise or lower the signal
In short: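 XBP1 transcript by qRT-PCR (housekeeping-normalized: ACTB, GAPDH, POLR2A) after 48 h chemical treatment of HepaRG cells, 8-point half-log series topping at 100 uM, vehicle 0.5% DMSO. Gain and loss of signal fitted relative to DMSO.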

[6] = LTEA_HepaRG_LDH_cytotoxicity: Cytotoxicity Assessment in the Life Technologies and Expression Analysis (LTEA) Assay (AID 2283563);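 on AC50: LDH activity released into spent culture medium as a marker of cell death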
In short: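 LDH release into culture medium read after 48 h chemical treatment of HepaRG cells. Duplicate wells, eight-point half-log series topping at 100 uM, 0.5% DMSO vehicle and baseline.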

[7] = TOX21_p53_BLA_p2_viability: Viability Assessment in the Tox21 HCT-116 p53 Agonism Beta-lactamase Assay, Phase 2 (AID 2283591);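 further: compound exposure lasted 16 h at 37 °C; actives lower the ATP signal meaning cytotoxicity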
In short: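 HCT116 p53-bla cells, 4000/well, dosed after 5 h plating (217-fold dilution of DMSO stocks) and incubated 16 h at 37C. Viability taken as cellular ATP by CellTiter-Glo luminescence after 30 min RT; signal loss marks cytotoxicity.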

[8] = target: Cellular tumor antigen p53 (Homo sapiens) (UniProt P04637); experiment: TOX21_p53_BLA_p3_ratio: Tox21 HCT-116 p53 Agonism Beta-lactamase Assay, Ratio, Phase 3 (AID 2283596)
In short: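 Cells were seeded at 4000/well, rested 5 h at 37C, then dosed with DMSO compound solutions (217-fold dilution) for 16 h. CCF4-AM substrate was loaded for 2 h at room temperature, and the 460/530 nm emission ratio was fitted for gain of signal versus DMSO.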

[9] = TOX21_p53_BLA_p4_viability: Viability Assessment in the Tox21 HCT-116 p53 Agonism Beta-lactamase Assay, Phase 4 (AID 2283597);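 further: hits lower the luminescence signal meaning cytotoxicity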
In short: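 Cytotoxicity as reduced cellular ATP (CellTiter-Glo luminescence, 30 min room temperature), measured in the same wells following the CCF4 FRET p53 reading. Human HCT-116 cells received compounds in DMSO (217-fold dilution) for 16 h.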

[10] = target: Cellular tumor antigen p53 (Homo sapiens) (UniProt P04637); experiment: TOX21_p53_BLA_p4_ratio: Tox21 HCT-116 p53 Agonism Beta-lactamase Assay, Ratio, Phase 4 (AID 2283601)
In short: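 HCT-116 p53 beta-lactamase reporter cells (4000/well) preincubated 5 h, then compound (217-fold dilution of DMSO stock) for 16 h at 37C. CCF4-AM substrate added 2 h at room temperature; 460/530 nm emission ratio fitted upward versus DMSO.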

[11] = Tanguay_ZF_120hpf_MORT_legacy: (Legacy) Oregon State University Tanguay Lab 120 Hour Post-fertilization zebrafish Assay for Mortality (AID 2283633);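 on AC50: fitted as increase in binary mortality versus DMSO negative control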
In short: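 Static waterborne exposure from 6 to 120 hpf at 28C of single dechorionated wild-type (5D) embryos per well, 0.64% DMSO final. Death recorded present/absent by brightfield at 24 and 120 hpf.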

[12] = Tanguay_ZF_120hpf_YSE_legacy: (Legacy) Oregon State University Tanguay Lab 120 Hour Post-fertilization zebrafish Assay for Yolk Sac Edema (AID 2283634);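 on AC50: actives raise the incidence of yolk sac edema above the DMSO baseline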
In short: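 Presence or absence of yolk sac edema was recorded at 120 hpf in surviving larvae. These were wild-type Tropical 5D embryos, chorion removed at 4 hpf, held in static exposure at 28C from 6 hpf with 0.64% DMSO vehicle.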

[13] = Tanguay_ZF_120hpf_AXIS_legacy: (Legacy) Oregon State University Tanguay Lab 120 Hour Post-fertilization zebrafish Assay for Body Axis Malformation (AID 2283635);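 on AC50: potency for an increased fraction of larvae scored with body axis malformation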
In short: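 Binary scoring of axis defects at 120 hpf under brightfield, fitted positive versus DMSO. Tropical 5D embryos, chorion removed by pronase at 4 hpf, were singly exposed in sealed, dark plates at 28C from 6 hpf; DMSO 0.64% final.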

[14] = Tanguay_ZF_120hpf_EYE_legacy: (Legacy) Oregon State University Tanguay Lab 120 Hour Post-fertilization zebrafish Assay for Eye Malformation (AID 2283636);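 further: binary presence or absence of eye malformation scored by brightfield in 120 hpf larvae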
In short: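 5D wild-type embryos, pronase-dechorionated at 4 hpf; static exposure 6–120 hpf, 28C, dark; DMSO 0.64% final; 5uM trimethyltin chloride positive control. Binary eye-defect scoring at 120 hpf; dead embryos not scored.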

[15] = Tanguay_ZF_120hpf_SNOU_legacy: (Legacy) Oregon State University Tanguay Lab 120 Hour Post-fertilization zebrafish Assay for Snout Malformation (AID 2283637)
In short: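 Binary brightfield scoring of snout malformation at 120 hpf. Dechorionated 5D wild-type embryos, one per well, static exposure from 6 hpf at 28C, sealed and dark; final DMSO 0.64% (vol/vol), DMSO as baseline; 5uM trimethyltin chloride positive control.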

[16] = Tanguay_ZF_120hpf_JAW_legacy: (Legacy) Oregon State University Tanguay Lab 120 Hour Post-fertilization zebrafish Assay for Jaw Malformation (AID 2283638)
In short: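 Binary jaw-malformation call at 120 hpf by brightfield microscopy. Embryos (Tropical 5D strain, chorion removed at 4 hpf) were dosed statically at 6 hpf, one per well, at 28C with 0.64% DMSO. Embryos that died were not scored.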

[17] = TOX21_p53_BLA_p3_viability: Viability Assessment in the Tox21 HCT-116 p53 Agonism Beta-lactamase Assay, Phase 3 (AID 2283593);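 further: cells exposed to compound for 16 h before reading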
In short: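 HCT116 cells, 4000/well, dosed 5 h after plating by pin transfer (217-fold dilution from DMSO stock) and incubated 16 h at 37C, 5% CO2. Viability read as ATP luminescence with CellTiter-Glo after 30 min at room temperature.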

[18] = TOX21_p53_BLA_p5_viability: Viability Assessment in the Tox21 HCT-116 p53 Agonism Beta-lactamase Assay, Phase 5 (AID 2283600)
In short: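 Viability came from CellTiter-Glo ATP luminescence, read after 30 min at room temperature. Before this, HCT-116 p53-bla cells (4000/well) had 16 hours of compound exposure at 37C, with DMSO stocks diluted 217-fold on transfer.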

[19] = ATG_XTT_Cytotoxicity: Cytotoxicity Assessment in the Attagene TRANS-FACTORIAL HepG2 Assay (AID 2283584)
In short: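 Viability endpoint from XTT after 24 h chemical exposure of reporter-transfected human HepG2 liver cells; signal loss fitted relative to DMSO negative control.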

Chain of Cellular tumor antigen p53 (Homo sapiens) (P04637 whole entry, looked up): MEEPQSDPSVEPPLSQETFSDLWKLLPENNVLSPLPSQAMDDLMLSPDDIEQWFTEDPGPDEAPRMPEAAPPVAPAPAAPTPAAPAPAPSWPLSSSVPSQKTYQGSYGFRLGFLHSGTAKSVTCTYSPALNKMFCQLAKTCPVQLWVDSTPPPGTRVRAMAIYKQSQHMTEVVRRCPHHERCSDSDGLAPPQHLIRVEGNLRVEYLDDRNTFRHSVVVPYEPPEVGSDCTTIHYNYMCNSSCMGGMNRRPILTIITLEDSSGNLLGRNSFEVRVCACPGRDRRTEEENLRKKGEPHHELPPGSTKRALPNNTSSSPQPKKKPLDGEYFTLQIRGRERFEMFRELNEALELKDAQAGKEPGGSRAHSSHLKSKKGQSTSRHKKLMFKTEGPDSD

For `OB(O)O`, the outcome [1] was “inactive”, the outcome [2] was “inactive” and the outcome [3] was “inactive”. The outcome [4] was “inactive”, the outcome [5] was “inactive” and the outcome [6] was “inactive”. For the same compound, the outcome [7] was “inactive”, the outcome [8] was “inactive” and the outcome [9] was “inactive”. For the same compound, the outcome [10] was “inactive”, the outcome [11] was “inactive” and the outcome [12] was “inactive”. For the same compound, the outcome [13] was “inactive”, the outcome [14] was “inactive” and the outcome [15] was “inactive”. The outcome [16] was “inactive”.
For `S=C([S-])NCCNC(=S)[S-].[Mn+2]`, the AC50 [1] was 835 nM (active), the AC50 [3] was 2.75 µM (active) and the AC50 [4] was 3.64 µM (active). The AC50 [5] was 3.17 µM (active), the AC50 [6] was 3.77 µM (active) and the outcome [11] was “inactive”. The outcome [12] was “inactive”, the outcome [14] was “inactive” and the outcome [15] was “inactive”. For the same compound, the outcome [16] was “inactive”.
For `CCCCOC(=O)[C@@H](C)Oc1ccc(Oc2ccc(C(F)(F)F)cn2)cc1`, the outcome [1] was “inactive”, the outcome [2] was “inactive” and the outcome [3] was “inactive”. The outcome [4] was “inactive”, the outcome [5] was “inactive” and the outcome [6] was “inactive”. The outcome [7] was “inactive”, the outcome [17] was “inactive” and the outcome [8] was “inactive”. For the same compound, the outcome [18] was “inactive”, the outcome [10] was “inactive” and the outcome [11] was “inactive”. The outcome [12] was “inactive”, the outcome [13] was “inactive” and the outcome [14] was “inactive”. For the same compound, the outcome [15] was “inactive”.
With `COC(=O)c1ccc(I)cc1S(=O)(=O)NC(=O)Nc1nc(C)nc(OC)n1` the outcome [1] was “inactive”, the outcome [2] was “inactive” and the outcome [4] was “inactive”. The outcome [5] was “inactive”, the outcome [6] was “inactive” and the outcome [7] was “inactive”. The outcome [17] was “inactive”, the outcome [9] was “inactive” and the outcome [18] was “inactive”. The outcome [10] was “inactive”, the outcome [11] was “inactive” and the outcome [12] was “inactive”. For the same compound, the outcome [13] was “inactive”.
In the case of `CCOC(=O)C(C)Oc1ccc(Oc2cnc3cc(Cl)ccc3n2)cc1` (configuration not stated), the outcome [1] is reported as “inactive”, the outcome [3] is reported as “inactive” and the outcome [4] is reported as “inactive”. The outcome [5] was “inactive”, the outcome [6] was “inactive” and the outcome [11] was “inactive”. The outcome [12] was “inactive”, the outcome [13] was “inactive” and the outcome [14] was “inactive”. For the same compound, the outcome [15] was “inactive” and the outcome [16] was “inactive”.
For `S=C(S)NCCNC(=S)S.[Mn+2].[S-]C([S-])=NCCN=C([S-])[S-].[Zn+2]`, the AC50 [1] was 699 nM (active) and 352 nM (active) and 513 nM (active), the AC50 [3] was 1.25 µM (active) and 1.46 µM (active) and 1.2 µM (active) and the AC50 [4] was 2.12 µM (active) and 1.74 µM (active). The AC50 [5] was 908 nM (active) and 953 nM (active), the AC50 [6] was 1.58 µM (active) and 1.57 µM (active) and 1.84 µM (active) and the outcome [19] was “inactive”. The outcome [11] was “inactive”, the outcome [12] was “inactive” and the outcome [13] was “inactive”. The outcome [14] was “inactive”, the outcome [15] was “inactive” and the outcome [16] was “inactive”.
With `CCN(CC)C(=O)c1cccc(C)c1` the outcome [1] was “inactive”, the AC50 [3] was 16.5 µM (active) and the outcome [4] was “inactive”. For the same compound, the outcome [5] was “inactive”, the outcome [6] was “inactive” and the outcome [19] was “inactive”. For the same compound, the outcome [11] was “inactive”, the outcome [12] was “inactive” and the outcome [13] was “inactive”. For the same compound, the outcome [14] was “inactive”, the outcome [15] was “inactive” and the outcome [16] was “inactive”.
For `CCCCOCCOCCOCc1cc2c(cc1CCC)OCO2`, the AC50 [1] was 10700 nM (active), the AC50 [3] was 3.72 µM (active) and the outcome [4] was “inactive”. For the same compound, the outcome [5] was “inactive”, the outcome [6] was “inactive” and the AC50 [11] was 5.13 µM (active). For the same compound, the AC50 [12] was 28.3 µM (active), the AC50 [13] was 25.5 µM (active) and the outcome [14] was “inactive”. The AC50 [15] was 7.01 µM (active) and the outcome [16] was “inactive”.
With `COc1c(Cl)ccc(Cl)c1C(=O)O` the outcome [1] was “inactive”, the outcome [3] was “inactive” and the outcome [4] was “inactive”. For the same compound, the outcome [5] was “inactive”, the outcome [6] was “inactive” and the outcome [11] was “inactive”. For the same compound, the outcome [12] was “inactive”, the outcome [13] was “inactive” and the outcome [14] was “inactive”. The outcome [15] was “inactive” and the outcome [16] was “inactive”.
